Source: PubChem BioAssay
Activity calls are given as the source filed them.

assay: JC-1 mitochondrial signal, unstimulated adipocytes – cell-based, JC-1 fluorescence, 3T3-L1 adipocytes, 24 h, 100 nL compound, profiling panel (AID 1168); conditions: JC-1 mitochondrial fluorescence, higher = more signal, called active from +8 up or from −8 down; further: test concentration not given here

z-score, inactive:
COC(=O)Cn1c(C(=O)N2CCCC2)cc2c1C[C@H]1CN(C(=O)c3ccccc3)[C@@](Cc3ccccc3)(C(=O)OC)[C@@H]21 0.385
O=C1C[C@@](C(=O)NCCN2CCOCC2)(c2ccc([N+](=O)[O-])cc2)[C@@H](c2ccc(CO)cc2)N1C1CCCCC1 0.295
CC(=O)NCCCC[C@@H]1NC(=O)[C@H]2C[C@@H](C(=O)NCCCCCCN(C)C)[C@@H](c3cccc(OCCO)c3)N2C1=O -0.308
CC(C)(C)OC(=O)CC[C@]1(C(=O)N2CCCCC2)N=C(c2ccc(OCCCO)cc2)O[C@H]1c1ccccc1 2.09
CC(=O)NCCCC[C@@H]1NC(=O)[C@H]2C[C@@H](C(=O)NCCCCCCN(C)C)[C@@H](c3ccc(O)cc3)N2C1=O 0.154
O=C1C2C=CC(C(O)Cc3ccccc3)N(Nc3ccc([N+](=O)[O-])cc3)C2C(=O)N1c1ccccc1 (stereo not given) 0.0226
C=C(COC)C(=O)CC[C@H](OC(=O)c1ccccc1-c1ccccc1C(=O)O)c1cccc(OCCO)c1 0.414
C=CC[C@@]1(C(=O)NCC(O)CO)N=C(c2ccc(OCCCO)cc2)O[C@@H]1c1ccccc1CN=[N+]=[N-] (stereo not given in full) 1.62
O=C(CS)NCCCCCCNC(=O)[C@@H]1C[C@@H]2C(=O)N[C@@H](Cc3ccccc3)C(=O)N2[C@@H]1c1ccc(O)cc1 -0.654
C=CC[C@]1(C(=O)N2CCCCC2)N=C(c2ccc(OCCCO)cc2)O[C@H]1c1ccccc1N=[N+]=[N-] 0.866
